Reference: PubChem BioAssay (NCATS)
Values joined by “and” are separate entries in the source; they are usually repeats but may differ in a detail not shown here. Equal entries are not always repeated. Inconclusive results are not listed. Entries that show only a call come without a potency. Active and inactive are the calls of the source. Unless noted, calls follow the shape of the full dose curve.

Columns and labels:
[1] = MultiTox-Fluor Cytotoxicity Assay - LYMP1-001 - Live Cells (AID 947; active = well fitted curve in the direction sought with a large enough effect; an effect the other way counts as inactive or inconclusive)
[2] = Cell Viability - LYMP2-015 (AID 971; active = well fitted curve in the direction sought with a large enough effect; an effect the other way counts as inactive or inconclusive; also: nearly all actives have a fitted effect of over 55% in size)
How it was run: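 Human lymphoblastoid cells (2500/well) in complete medium were preincubated 5 hr at 37 C, then compound-treated 24 hr at 37 C. Intracellular ATP was read by CellTiter-Glo luminescence after 30 min at room temperature; AC50 came from Hill-equation concentration-response fits.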

[3] = molecular target: Estrogen receptor (Homo sapiens) (UniProt P03372); test: qHTS assay for small molecule antagonists of estrogen receptor alpha signaling (AID 588513; active = well fitted curve in the direction sought with a large enough effect in the signal ratio, with a control signal flat, not every such curve was filed as active; the % refers to the signal ratio)
Chain of Estrogen receptor (Homo sapiens) (P03372 whole entry, looked up): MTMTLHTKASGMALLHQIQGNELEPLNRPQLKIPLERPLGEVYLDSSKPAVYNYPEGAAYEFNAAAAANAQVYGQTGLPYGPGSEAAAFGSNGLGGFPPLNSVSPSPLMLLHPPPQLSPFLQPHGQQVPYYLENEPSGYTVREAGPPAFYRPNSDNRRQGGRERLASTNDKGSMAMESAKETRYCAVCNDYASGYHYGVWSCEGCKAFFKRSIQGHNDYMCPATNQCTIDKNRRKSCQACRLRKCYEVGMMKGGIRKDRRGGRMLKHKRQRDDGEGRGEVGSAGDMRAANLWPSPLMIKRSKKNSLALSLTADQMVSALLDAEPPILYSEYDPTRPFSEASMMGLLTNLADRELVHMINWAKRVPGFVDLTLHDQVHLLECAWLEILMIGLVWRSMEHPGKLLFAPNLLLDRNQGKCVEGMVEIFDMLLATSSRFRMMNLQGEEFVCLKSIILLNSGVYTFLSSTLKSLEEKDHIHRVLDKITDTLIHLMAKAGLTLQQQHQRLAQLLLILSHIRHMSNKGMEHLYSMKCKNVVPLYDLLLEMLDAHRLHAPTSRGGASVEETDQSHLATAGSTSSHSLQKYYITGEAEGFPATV
How it was run: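 Fluorescence from CCF4 substrate after 2 h at room temperature gave reporter activity; cells had been exposed to compound and 0.5nM 17-beta-estradiol for 18 h at 37 C. Hill-equation fitting yielded IC50 and maximal response.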

[4] = molecular target: Glucocorticoid receptor (Homo sapiens) (UniProt P04150); test: qHTS assay for small molecule agonists of glucocorticoid receptor signaling (AID 588532; active = well fitted curve in the direction sought with a large enough effect in the signal ratio, with a control signal flat; the % refers to the signal ratio); conditions: HeLa MMTV-bla, beta-lactamase ratio, agonist, 18 h; stronger effect = higher value; percent of dexamethasone control, DMSO zero
Chain of Glucocorticoid receptor (Homo sapiens) (P04150 whole entry, looked up): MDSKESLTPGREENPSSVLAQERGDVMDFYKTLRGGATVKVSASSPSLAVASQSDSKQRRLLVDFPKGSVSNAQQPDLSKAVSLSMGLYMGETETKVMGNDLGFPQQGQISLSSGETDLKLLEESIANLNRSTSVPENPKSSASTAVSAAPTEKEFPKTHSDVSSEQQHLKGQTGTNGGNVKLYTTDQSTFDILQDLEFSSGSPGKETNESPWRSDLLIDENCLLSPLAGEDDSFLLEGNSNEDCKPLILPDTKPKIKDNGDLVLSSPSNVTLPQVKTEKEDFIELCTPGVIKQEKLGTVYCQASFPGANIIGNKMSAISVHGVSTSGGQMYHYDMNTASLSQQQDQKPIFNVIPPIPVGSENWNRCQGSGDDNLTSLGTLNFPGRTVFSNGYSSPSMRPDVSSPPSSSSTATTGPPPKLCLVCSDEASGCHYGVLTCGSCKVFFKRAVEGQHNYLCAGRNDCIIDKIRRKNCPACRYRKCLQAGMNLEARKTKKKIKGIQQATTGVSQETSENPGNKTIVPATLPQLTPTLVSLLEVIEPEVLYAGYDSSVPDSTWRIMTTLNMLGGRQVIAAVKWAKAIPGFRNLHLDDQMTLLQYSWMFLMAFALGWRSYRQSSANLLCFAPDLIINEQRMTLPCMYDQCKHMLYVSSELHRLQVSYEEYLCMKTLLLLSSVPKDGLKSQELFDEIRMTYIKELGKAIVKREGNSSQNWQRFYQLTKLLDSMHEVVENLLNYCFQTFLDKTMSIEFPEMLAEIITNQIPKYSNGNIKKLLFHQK
How it was run: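 Quantitative HTS using CellSensor MMTV-bla HeLa cells in charcoal/dextran-treated serum; compounds tested up to 92 uM. After 18 h at 37 C, CCF4 dye reported reporter induction.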

[5] = molecular target: Glucocorticoid receptor (Homo sapiens) (UniProt P04150); test: qHTS assay for small molecule antagonists of glucocorticoid receptor signaling (AID 588533; active = well fitted inhibition curve with a large enough effect in the signal ratio, with a control signal flat, not every such curve was filed as active; the % refers to the signal ratio;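 also: cells stimulated with 2 nM dexamethasone as agonist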)
How it was run: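 Antagonist-mode qHTS: compound titrations added to GRE-bla HeLa cells, then dexamethasone 2 nM final; 18 h, 37 C. CCF4 FRET fluorescence normalized to dexamethasone and DMSO; IC50 from Hill fit.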

[6] = molecular target: Peroxisome proliferator-activated receptor delta (Homo sapiens) (UniProt Q03181); test: qHTS assay for small molecule agonists of peroxisome proliferator-activated receptor delta signaling (AID 588534)
Chain of Peroxisome proliferator-activated receptor delta (Homo sapiens) (Q03181 whole entry, looked up): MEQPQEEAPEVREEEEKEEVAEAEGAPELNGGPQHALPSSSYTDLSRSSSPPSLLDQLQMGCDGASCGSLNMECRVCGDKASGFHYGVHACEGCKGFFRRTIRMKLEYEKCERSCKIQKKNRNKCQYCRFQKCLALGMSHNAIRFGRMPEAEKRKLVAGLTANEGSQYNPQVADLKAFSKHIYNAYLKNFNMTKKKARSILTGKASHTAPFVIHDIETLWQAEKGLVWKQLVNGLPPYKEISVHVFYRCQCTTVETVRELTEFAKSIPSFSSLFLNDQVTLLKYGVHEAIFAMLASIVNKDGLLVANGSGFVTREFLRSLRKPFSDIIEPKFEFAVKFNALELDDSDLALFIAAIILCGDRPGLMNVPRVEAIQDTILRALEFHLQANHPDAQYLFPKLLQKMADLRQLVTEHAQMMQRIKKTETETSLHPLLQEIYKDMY
How it was run: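 Cell-based beta-lactamase reporter assay run in agonist mode: cells seeded and incubated 5 hrs at 37 C, compounds added and incubated 18 hrs at 37 C. CCF4 dye fluorescence read after 2 hrs at RT; EC50 and efficacy from Hill fits.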

[7] = qHTS assay for small molecule antagonists of peroxisome proliferator-activated receptor delta signaling (AID 588535; active = well fitted inhibition curve with a large enough effect in the signal ratio, with a control signal flat, not every such curve was filed as active; the % refers to the signal ratio;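 as to max response: cells co-treated with a PPAR-delta agonist as stimulator during compound exposure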); conditions: HEK293T PPARd-UAS-bla, beta-lactamase FRET ratio, 18 h; 460 nm channel
How it was run: (§1)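 Cell-based beta-lactamase assay in antagonist mode: 4000 HEK293T PPAR-delta-UAS-bla cells per well, 5 hr preincubation then 18 hr compound incubation at 37 C. IC50 obtained by Hill equation fitting.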

[8] = molecular target: Peroxisome proliferator-activated receptor delta (Homo sapiens) (UniProt Q03181); test: as above
How it was run: as §1

[9] = molecular target: Peroxisome proliferator-activated receptor gamma (Homo sapiens) (UniProt P37231); test: qHTS assay for small molecule agonists of peroxisome proliferator-activated receptor gamma signaling (AID 588536; active = well fitted curve in the direction sought with a large enough effect in the signal ratio, with a control signal flat, not every such curve was filed as active; the % refers to the signal ratio)
Chain of Peroxisome proliferator-activated receptor gamma (Homo sapiens) (P37231 whole entry, looked up): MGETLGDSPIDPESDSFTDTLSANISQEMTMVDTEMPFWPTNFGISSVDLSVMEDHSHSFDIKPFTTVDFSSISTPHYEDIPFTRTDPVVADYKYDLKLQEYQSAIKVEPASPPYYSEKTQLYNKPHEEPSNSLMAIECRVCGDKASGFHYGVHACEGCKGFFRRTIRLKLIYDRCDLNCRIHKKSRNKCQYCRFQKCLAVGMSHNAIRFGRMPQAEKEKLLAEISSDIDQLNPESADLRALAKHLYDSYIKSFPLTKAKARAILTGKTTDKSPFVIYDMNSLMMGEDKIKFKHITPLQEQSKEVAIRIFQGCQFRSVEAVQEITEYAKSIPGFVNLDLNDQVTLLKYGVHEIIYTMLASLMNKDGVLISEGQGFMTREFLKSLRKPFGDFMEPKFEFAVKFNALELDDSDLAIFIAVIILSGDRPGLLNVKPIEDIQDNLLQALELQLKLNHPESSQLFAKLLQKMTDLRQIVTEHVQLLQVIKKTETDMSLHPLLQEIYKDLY
How it was run: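 HEK293 UAS-bla reporter line, 1% charcoal/dextran FBS; titration, 16 h, 37 C; CCF4 loading 2 h RT; fluorescence 460/530 nm. Normalized to rosiglitazone 2 uM = 100%, DMSO = 0%.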

[10] = molecular target: Vitamin D3 receptor (Homo sapiens) (UniProt P11473); test: qHTS assay for small molecule antagonists of vitamin D receptor signaling (AID 588541);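 also: receptor activated by calcitriol during compound treatment; series mostly up to about 77 µM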
Chain of Vitamin D3 receptor (Homo sapiens) (P11473 whole entry, looked up): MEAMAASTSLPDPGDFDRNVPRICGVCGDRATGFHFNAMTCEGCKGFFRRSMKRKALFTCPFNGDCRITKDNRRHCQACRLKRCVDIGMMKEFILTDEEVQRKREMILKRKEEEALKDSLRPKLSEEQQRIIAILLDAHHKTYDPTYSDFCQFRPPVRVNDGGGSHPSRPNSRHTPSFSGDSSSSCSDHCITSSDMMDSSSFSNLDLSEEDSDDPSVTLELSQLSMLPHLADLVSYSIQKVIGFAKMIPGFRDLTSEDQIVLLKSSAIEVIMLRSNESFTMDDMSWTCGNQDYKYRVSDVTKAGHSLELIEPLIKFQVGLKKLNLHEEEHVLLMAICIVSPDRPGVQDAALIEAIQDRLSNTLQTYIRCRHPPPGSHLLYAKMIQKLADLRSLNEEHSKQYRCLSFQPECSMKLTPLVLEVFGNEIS
How it was run: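 Antagonist-mode beta-lactamase reporter assay: HEK293T VDR-UAS-bla cells were exposed to titrated compound alongside 1-alpha,25-dihydroxyvitamin D3 at 3 nM final for 16 h. Values were normalized to the 50 nM agonist control and DMSO basal, with IC50 and efficacy from Hill equation fits.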

[11] = molecular target: Thyroid hormone receptor beta (Homo sapiens) (UniProt P10828); test: qHTS assay for small molecule agonists of thyroid hormone receptor beta signaling (AID 588545)
Chain of Thyroid hormone receptor beta (Homo sapiens) (P10828 whole entry, looked up): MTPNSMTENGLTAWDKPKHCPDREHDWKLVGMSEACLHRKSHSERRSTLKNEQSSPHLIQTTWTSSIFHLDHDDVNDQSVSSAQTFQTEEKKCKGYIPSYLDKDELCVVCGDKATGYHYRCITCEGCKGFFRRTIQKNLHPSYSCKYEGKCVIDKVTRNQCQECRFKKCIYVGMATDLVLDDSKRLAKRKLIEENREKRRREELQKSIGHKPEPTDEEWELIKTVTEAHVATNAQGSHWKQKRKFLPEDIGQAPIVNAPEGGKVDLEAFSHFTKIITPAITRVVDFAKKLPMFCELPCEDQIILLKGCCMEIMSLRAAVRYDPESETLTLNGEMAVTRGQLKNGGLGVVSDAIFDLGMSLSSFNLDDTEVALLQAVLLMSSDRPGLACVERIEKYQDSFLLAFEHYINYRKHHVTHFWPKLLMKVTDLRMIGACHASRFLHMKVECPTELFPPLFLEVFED
How it was run: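 HEK 293 TR-UAS-bla; agonist mode; 18 hrs, 37 C; CCF4, ex 405/em 460 and 530 nm; norm. T3 10 nM = 100%, DMSO = 0%; Hill fit → EC50, efficacy.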

[12] = molecular target: Thyroid hormone receptor beta (Homo sapiens) (UniProt P10828); test: qHTS assay for small molecule antagonists of thyroid hormone receptor beta signaling (AID 588547; active = well fitted inhibition curve with a large enough effect in the signal ratio, with a control signal flat, not every such curve was filed as active; the % refers to the signal ratio;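 also: cells stimulated with 0.4 nM T3 agonist during compound exposure; series mostly up to about 77 µM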); conditions: TR-UAS-bla HEK293, beta-lactamase ratio, antagonist mode, 18 h
How it was run: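 Inhibition of T3-driven (0.4nM final) beta-lactamase reporter activity was measured over 0.59 nM to 92 uM compound after 18 h at 37 C. The cells were GripTite HEK293 TR-UAS-bla in charcoal/dextran-stripped serum, with CCF4 ratio read-out and IC50 from Hill fits.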

[13] = molecular target: Voltage-gated inwardly rectifying potassium channel KCNH2 (Homo sapiens) (UniProt Q12809); test: qHTS Assay for Small Molecule Inhibitors of the Human hERG Channel Activity (AID 588834; active = well fitted curve in the direction sought with a large enough effect; an effect the other way counts as inactive or inconclusive;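 also: top concentration of the series differs between compounds; lower thallium flux fluorescence means stronger hERG block; nearly all actives have a fitted effect of over 50% in size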)
Chain of Voltage-gated inwardly rectifying potassium channel KCNH2 (Homo sapiens) (Q12809 whole entry, looked up): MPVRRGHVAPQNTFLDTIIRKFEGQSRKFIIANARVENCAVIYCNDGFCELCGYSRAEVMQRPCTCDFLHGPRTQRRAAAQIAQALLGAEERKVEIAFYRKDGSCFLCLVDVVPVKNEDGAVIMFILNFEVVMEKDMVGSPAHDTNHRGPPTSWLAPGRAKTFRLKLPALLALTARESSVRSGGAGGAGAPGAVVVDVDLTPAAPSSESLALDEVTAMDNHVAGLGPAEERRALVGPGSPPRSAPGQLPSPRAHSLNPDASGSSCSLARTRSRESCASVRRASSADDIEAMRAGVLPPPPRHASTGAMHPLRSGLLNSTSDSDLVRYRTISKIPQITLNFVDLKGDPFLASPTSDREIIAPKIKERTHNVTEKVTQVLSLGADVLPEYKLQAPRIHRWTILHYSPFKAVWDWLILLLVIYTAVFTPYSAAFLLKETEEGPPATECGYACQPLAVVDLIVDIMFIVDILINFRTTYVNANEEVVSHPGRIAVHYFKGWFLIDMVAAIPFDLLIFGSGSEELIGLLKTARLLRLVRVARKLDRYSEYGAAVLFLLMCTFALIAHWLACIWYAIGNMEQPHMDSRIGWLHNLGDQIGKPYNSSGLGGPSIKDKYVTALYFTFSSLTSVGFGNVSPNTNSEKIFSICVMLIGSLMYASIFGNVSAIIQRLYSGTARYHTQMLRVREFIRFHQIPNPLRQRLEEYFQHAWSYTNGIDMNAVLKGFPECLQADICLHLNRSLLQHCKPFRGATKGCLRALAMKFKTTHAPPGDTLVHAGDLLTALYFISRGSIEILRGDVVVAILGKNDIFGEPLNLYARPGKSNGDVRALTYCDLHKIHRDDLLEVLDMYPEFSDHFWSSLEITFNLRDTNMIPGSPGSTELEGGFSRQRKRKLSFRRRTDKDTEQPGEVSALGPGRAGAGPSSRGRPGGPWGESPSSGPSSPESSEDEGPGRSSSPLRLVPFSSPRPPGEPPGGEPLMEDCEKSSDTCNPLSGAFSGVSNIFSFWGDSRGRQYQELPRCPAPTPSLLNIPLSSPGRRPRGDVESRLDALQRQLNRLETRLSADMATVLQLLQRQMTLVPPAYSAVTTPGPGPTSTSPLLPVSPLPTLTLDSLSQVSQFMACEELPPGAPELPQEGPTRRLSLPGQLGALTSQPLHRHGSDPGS
How it was run: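 hERG-BacMam U2OS, 2000 cells/well; 0.7X FluxOR loading 1 hr RT dark; cpd ~10 min 37 °C; stim buffer; FDSS fluorescence 2 min @ 1 s; AC50 Hill fit.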

[14] = qHTS assay for small molecule agonists of the antioxidant response element (ARE) signaling pathway (AID 651741; active = well fitted activation curve with a large enough effect in the signal ratio; the % refers to the signal ratio; also: potency is read from the fitted curve at half-maximal effect)
How it was run: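 Seeding 2,000 ARE-bla HepG2 cells per well preceded a 5 h incubation at 37 C/5% CO2 and a 16 h compound exposure at 37 C. Beta-lactamase reporter activity was then quantified by fluorescence after 2 h with LiveBLAzer B/G FRET substrate.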

[15] = qHTS assay for small molecule activators of the nuclear factor-kappa B (NF-kB) signaling pathway (AID 651749; active = well fitted activation curve with a large enough effect in the signal ratio; the % refers to the signal ratio; also: series mostly up to about 77 µM); conditions: NF-kB-bla ME-180 cells, beta-lactamase FRET ratio, 16 h; stronger effect = higher value
How it was run: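 Stably transfected ME-180 line; NF-kB response element upstream of beta-lactamase. Treatment: compound or DMSO, 16 hr. Detection: fluorescent FRET substrate.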

[16] = Cell Viability - LYMP2-024 (AID 988; active = well fitted curve in the direction sought with a large enough effect; an effect the other way counts as inactive or inconclusive; also: nearly all actives have a fitted effect of over 60% in size)
How it was run: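 Human lymphoblastoid cells (2500/well) in complete medium were preincubated 5 hr at 37 C, then exposed to compounds for 24 hr at 37 C. Intracellular ATP was read by CellTiter-Glo luminescence; AC50 from Hill-equation fits of concentration-response data.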

[17] = molecular target: Peroxisome proliferator-activated receptor gamma (Homo sapiens) (UniProt P37231); test: qHTS assay for small molecule antagonists of peroxisome proliferator-activated receptor gamma signaling (AID 588537; active = well fitted inhibition curve with a large enough effect in the signal ratio, with a control signal flat, not every such curve was filed as active; the % refers to the signal ratio;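 also: reporter cells co-stimulated with 50 nM rosiglitazone agonist during compound treatment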)
How it was run: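 Inhibitors of agonist-stimulated UAS-bla reporter activity were sought in HEK293 cells; rosiglitazone (50 nM) defined full signal and DMSO baseline. Curves fitted to Hill model gave IC50 and efficacy.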

[18] = qHTS assay for small molecule disruptors of the mitochondrial membrane potential - 1 hr assay (AID 651754); also: nearly all actives have a fitted effect of over 35% in size; also: potency is read from the fitted curve at half-maximal effect
How it was run: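 HepG2 cells, attached overnight at 37C, were exposed to compound or DMSO vehicle for 1 hr at 37C, 5% CO2, then stained with Mito-MPS dye for 30 min. Red aggregate versus green monomer fluorescence reports membrane potential.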

[19] = qHTS assay for small molecule activators of the p53 signaling pathway (AID 651743; active = well fitted activation curve with a large enough effect in the signal ratio, not every such curve was filed as active; the % refers to the signal ratio; also: series mostly up to about 92 µM); conditions: HCT-116 p53RE-bla, beta-lactamase FRET ratio, 16 h; activation: stronger effect = higher value
How it was run: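 Screen for p53 pathway agonists uses stably transfected p53RE-bla HCT-116 cells, 4,000 per well, treated 16 h at 37 C with compounds in DMSO.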

[20] = molecular target: Bile acid receptor (Homo sapiens) (UniProt Q96RI1); test: qHTS assay for small molecule agonists of farnesoid X receptor signaling (AID 588527); conditions: HEK293T FXR-UAS-bla, beta-lactamase ratio, 16 h; stronger effect = higher value; also: series mostly up to about 77 µM
Chain of Bile acid receptor (Homo sapiens) (Q96RI1 whole entry, looked up): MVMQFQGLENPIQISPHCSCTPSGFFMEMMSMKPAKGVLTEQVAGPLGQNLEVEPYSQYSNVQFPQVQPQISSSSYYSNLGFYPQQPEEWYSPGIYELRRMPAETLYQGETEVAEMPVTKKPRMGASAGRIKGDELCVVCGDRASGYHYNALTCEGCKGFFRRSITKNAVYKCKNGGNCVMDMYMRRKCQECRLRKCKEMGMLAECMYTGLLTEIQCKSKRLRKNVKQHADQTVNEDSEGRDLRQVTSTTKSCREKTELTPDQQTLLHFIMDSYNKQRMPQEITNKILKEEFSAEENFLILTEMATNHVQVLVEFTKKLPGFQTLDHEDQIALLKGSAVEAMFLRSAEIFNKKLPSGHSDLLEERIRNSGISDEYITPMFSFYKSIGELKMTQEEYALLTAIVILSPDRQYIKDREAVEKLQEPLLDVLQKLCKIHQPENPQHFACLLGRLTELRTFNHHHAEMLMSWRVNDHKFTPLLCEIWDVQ
How it was run: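 Quantitative HTS used FXR-UAS-bla HEK293T cells with 16 h compound incubation at 37 C. EC50 values came from concentration-response curves normalized to chenodeoxycholic acid.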

Row | SMILES | outcome [1] | Potency [2] | Potency [3] | activation [4] | outcome [5] | outcome [6] | max response [7] | outcome [8] | outcome [9] | outcome [10] | Potency [11] | activity change % (negative = inhibition) [12] | Potency [13] | Potency [14] | activation [15] | Potency [16] | Potency [17] | Potency [18] | activation [19] | activation [20]
1 | ClC(Cl)c1ccccc1 | inactive | inactive | inactive | -0.105% (inactive) | inactive | inactive | 17.7% | inactive | inactive | inactive | inactive | -1.09% (inactive) | inactive | inactive | -0.312% (inactive) | – | – | – | – | –
2 | Cc1ccc(N)cc1Cl | inactive | – | inactive | – | – | – | – | – | inactive | – | inactive | -8.08% (inactive) | inactive | – | -0.096% (inactive) | inactive | inactive | inactive | – | –
3 | Clc1ccccc1 | inactive | – | inactive | -4.89% (inactive) | – | inactive | -34.6% | inactive | – | inactive | inactive | – | inactive | – | – | – | inactive | inactive | – | –
4 | CC(C)CC(C)N (stereo not given) | inactive | inactive | inactive | – | inactive | inactive | -20.2% | inactive | – | – | inactive | 11.1% (inactive) | – | – | – | – | inactive | inactive | -1.88% (inactive) | –
5 | CCCCCc1cc(O)cc(O)c1 | inactive | – | – | – | – | inactive | – | – | inactive | inactive | inactive | -2.41% (inactive) | inactive | 42.2 µM (active) | – | – | – | 37.6 µM (active) | -2.37% (inactive) | 2.26% (inactive)
6 | Cc1ccc([N+](=O)[O-])cc1 | inactive | inactive | inactive | -2.83% (inactive) | inactive | inactive | 22.5% | – | inactive | inactive | inactive | – | inactive | – | – | inactive | inactive | inactive | -4.73% (inactive) | –
7 | Cc1ccc2c(C)cccc2c1 | – | inactive | inactive | -2.73% (inactive) | inactive | inactive | 16.7% | – | – | inactive | inactive | 8.64% (inactive) | inactive | inactive | – | inactive | inactive | inactive | -0.174% (inactive) | –
8 | Nc1ccc(-c2ccccc2)cc1 | – | inactive | inactive | – | – | inactive | – | – | – | inactive | inactive | -2.45% (inactive) | inactive | – | -0.257% (inactive) | – | – | – | -1.6% (inactive) | –
9 | N#CCc1ccccc1 | inactive | inactive | inactive | – | – | inactive | -33.3% | inactive | inactive | inactive | – | 23.1% (inactive) | inactive | – | 0.487% (inactive) | – | inactive | – | -0.84% (inactive) | –
10 | S=c1[nH]c2ccccc2[nH]1 | – | inactive | – | -3.9% (inactive) | inactive | – | – | – | inactive | – | – | -0.89% (inactive) | inactive | – | – | inactive | inactive | inactive | – | –
11 | Nc1cccc2ccccc12 | inactive | – | inactive | – | – | inactive | – | – | inactive | – | – | 1.61% (inactive) | inactive | – | – | – | – | inactive | -3.1% (inactive) | –
12 | CCCCCCCCCCCCCl | inactive | – | inactive | 2.7% (inactive) | inactive | – | 10.4% | inactive | inactive | – | inactive | – | inactive | – | – | inactive | inactive | – | -1.06% (inactive) | –
13 | C1CC2OC2CC1C1CO1 (stereo not given) | inactive | – | – | – | – | inactive | 13.2% | inactive | inactive | inactive | inactive | 7.88% (inactive) | inactive | inactive | -0.692% (inactive) and -2.3% (inactive) | inactive | inactive | inactive | -4.75% (inactive) and -3.06% (inactive) | -0.198% (inactive)
14 | FC(Cl)(Cl)Cl | inactive | inactive | – | 0.534% (inactive) | inactive | – | – | – | inactive | inactive | inactive | -7.45% (inactive) | inactive | inactive | – | inactive | inactive | inactive | -3.53% (inactive) | -3.19% (inactive)
15 | ClC=CCl | inactive | – | inactive | -2.58% (inactive) | – | inactive | 12.6% | – | – | – | – | -5.48% (inactive) | inactive | inactive | 0.173% (inactive) | inactive | – | inactive | -3.46% (inactive) | –
16 | C=CCCl | inactive | inactive | inactive | 2.78% (inactive) | – | inactive | – | – | inactive | inactive | – | – | inactive | – | -0.803% (inactive) | inactive | inactive | inactive | – | –
17 | CCC/C=N/O | inactive | inactive | inactive | 5.99% (inactive) | inactive | – | – | – | – | inactive | inactive | 3.59% (inactive) | inactive | – | – | inactive | inactive | inactive | – | 0.311% (inactive)
18 | O=S(=O)(O)F | inactive | inactive | inactive | – | – | – | 7.1% | inactive | inactive | inactive | inactive | 10% (inactive) | inactive | inactive | – | inactive | – | inactive | – | 0.0183% (inactive)
19 | CCC[N+](=O)[O-] | inactive | – | – | – | – | inactive | -21.5% | inactive | inactive | – | inactive | -9.22% (inactive) | inactive | – | -0.704% (inactive) | – | inactive | inactive | -0.809% (inactive) | 2.98% (inactive)
